{"source": "PubChem BioAssay (Tox21)", "note": "Results filed as inconclusive are left out. Where a call stands in place of a potency, no number is given. Activity calls are given as the source filed them. Calls come from the whole dose curve; as a rule, active = well fitted cell-killing curve with a large enough effect in the repeat runs; inconclusive = weak or mixed curves, or effect the other way; inactive = flat fitted curve, though single readings scatter."}
{"experiment": "qHTS RealTime-Glo MT Cell Viability Assay in HepG2 cells - 0 hour (AID 1224889); note: nearly all actives have a fitted effect of over 50% in size", "conditions": "RealTime-Glo luminescence; series mostly up to 76.8 µM", "text": "U.S. Tox21 Program National Center for Advancing Translational Sciences [NCATS] NIH Chemical Genomics Center [NCGC] U.S. Environmental Protection Agency [EPA] National Institutes of Environmental Health Sciences [NIEHS] National Toxicology Program [NTP] U.S. Food and Drug Administration [FDA] Tox21 Assay Overview: Measure of cell viability is critical in the cell-base assay. Analysis of cell viability is necessary for the characterization of cell responses to cytotoxic drugs and environmental stress. A RealTime-Glo MT Cell Viability Assay to monitor cell viability in real time of continues cell culture during 40 hours of compound treatment was used to screen Tox21 10K library compounds in HepG2 cells. The RealTime-Glo MT Cell Viability Assay is a nonlytic, homogeneous, bioluminescent method to measure cell viability in real time using a simple, plate-based method. The assay involves adding NanoLuc luciferase and a cell-permeant prosubstrate to cells in culture. Viable cells reduce the proprietary prosubstrate to generate a substrate for NanoLuc luciferase. This substrate diffuses from cells into the surrounding culture medium, where it is rapidly used by the NanoLuc Enzyme to produce a luminescent signal. The signal correlates with the number of viable cells, making the assay well suited for cytotoxicity studies.\nTox21 Assay Protocol Summary: The mixture of HepG2 cell suspension and reagents were dispensed at 600cells/6 ul/well in 1536-well tissue culture treated black solid bottom plates using a Multidrop dispenser. After the assay plates were incubated at a 37 C/5% CO2 incubator for 5 hours, 23 nL of compounds dissolved in DMSO, positive and negative controls was transferred to the assay plate by a pintool work station. The plates were incubated at 37 C for 40 hours. The luminescence intensity were measured at 0h, 8h, 16h, 24h, 32h and 40h time points using ViewLux plate reader during compound treatment."}
{"smiles": "CCCCC1CCCCC(=O)O1", "note": "(stereo not given)", "Potency": "inactive"}
{"smiles": "C#CC(O)C(CC)CCCC", "note": "(stereo not given)", "Potency": "inactive"}
{"smiles": "CCCc1ccccc1O", "Potency": "inactive"}
{"smiles": "NC(=O)CCCCC1CCSS1", "note": "(stereo not given)", "Potency": "inactive"}
{"smiles": "CCCCOCC(C)OCC(C)O", "note": "(stereo not given)", "Potency": "inactive"}
{"smiles": "Cc1nccn1CC1CCc2c(c3ccccc3n2C)C1=O", "note": "(stereo not given)", "Potency": "inactive"}
{"smiles": "CC(C=O)Cc1ccc(C(C)C)cc1", "note": "(stereo not given)", "Potency": "inactive"}
{"smiles": "CC1(C)OC(=O)Nc2ccc(Br)cc21", "Potency": "inactive"}
{"smiles": "COC[C@H](c1ccc(C(F)(F)F)cc1)N1CCN(C2(C)CCN(C(=O)c3c(C)ncnc3C)CC2)C[C@H]1C", "Potency": "inactive"}
{"smiles": "CCCCCCCCCCCCCCCCCC(=O)OCCCCCCCCCCCCCC(C)C", "Potency": "inactive"}
{"smiles": "CCC(C)OC(=O)N1CCCCC1CCO", "note": "(stereo not given)", "Potency": "inactive"}
{"smiles": "CCN(CC)S(=O)(=O)c1ccc(C(=O)O)cc1", "Potency": "inactive"}
{"smiles": "O=[N+]([O-])c1ccc(CCO)cc1", "Potency": "inactive"}
{"smiles": "COc1cccc(OC)c1", "Potency": "inactive"}
{"smiles": "O=[N+]([O-])c1ccc(Oc2ccc([N+](=O)[O-])cc2)cc1", "Potency": "inactive"}
{"smiles": "CC(C)c1cccc(C(C)C)c1N", "Potency": "inactive"}
{"smiles": "NCCN1CCNC1=O", "Potency": "inactive"}
{"smiles": "CCCCCCCCCCCl", "Potency": "inactive"}
{"smiles": "NC(=O)c1ncn([C@@H]2O[C@H](CO)[C@@H](O)[C@H]2O)c1O", "Potency": "inactive"}
{"smiles": "CC12CCC(CC1=O)C2(C)C", "note": "(stereo not given)", "Potency": "inactive"}
{"smiles": "Nc1ccn(C2CO[C@H](CO)O2)c(=O)n1", "note": "(stereo not given in full)", "Potency": "inactive"}
{"smiles": "CN(C)N=Nc1ccccc1", "Potency": "inactive"}
{"smiles": "CO[Si](CCCNCCC[Si](OC)(OC)OC)(OC)OC", "Potency": "inactive"}
{"smiles": "CCCC(C)CO", "note": "(stereo not given)", "Potency": "inactive"}
{"smiles": "CC(=O)c1ccc(C)cc1", "Potency": "inactive"}
{"smiles": "Cc1cc(C)c(NC(=O)CN(CC(=O)O)CC(=O)O)c(C)c1Br", "Potency": "inactive"}
{"smiles": "CCc1cc(S(=O)(=O)O)c2cc(C(C)C)cccc1-2", "Potency": "inactive"}
{"smiles": "CCCc1ccc(N)cc1", "Potency": "inactive"}
{"smiles": "C=C(C)C1CC=C(C)C(O)C1", "note": "(stereo not given)", "Potency": "inactive"}
{"smiles": "CC1CCN(CCCC(=O)c2ccc(F)cc2)CC1", "Potency": "inactive"}
{"smiles": "OCCN1C[C@H](O)[C@@H](O)[C@H](O)[C@H]1CO", "Potency": "inactive"}
{"smiles": "O=C(O)C(O)[C@H](O)[C@@H](O)[C@H](O)[C@H](O)CO", "note": "(stereo not given in full)", "Potency": "inactive"}
{"smiles": "CC(C)(O)Cc1ccccc1", "Potency": "inactive"}
{"smiles": "Cc1ccc(Nc2ccc(O)c3c2C(=O)c2ccccc2C3=O)cc1", "Potency": "inactive"}
{"smiles": "O=C(O)CCNC(=O)c1ccc(N=Nc2ccc(O)c(C(=O)O)c2)cc1", "Potency": "inactive"}
{"smiles": "CC(C)CCCC(C)CCCC(C)CCCCC(C)CCCC(C)CCCC(C)C", "note": "(stereo not given)", "Potency": "inactive"}
{"smiles": "CC1=CCC2C(C1)C2(C)C", "note": "(stereo not given)", "Potency": "inactive"}
{"smiles": "CCCCc1ccc2cccc(S(=O)(=O)O)c2c1", "Potency": "inactive"}
{"smiles": "CC(C)(O)C(=O)c1ccc(OCCO)cc1", "Potency": "inactive"}
{"smiles": "NC(N)=NS(=O)(=O)c1ccc(N)cc1", "Potency": "inactive"}
